Screening results (PubChem)
AMA1-RON2 inh: AMA1-RON2 (P. falciparum) interaction inhibition; AlphaScreen AMA1-biotinylated RON2 peptide binding; Potency, µM (doses to about 58.2 µM), for the others: top-dose activity change, negative = inhibition, most hits filed as inhibitors; actives 0.2% (n = 360,000);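 further: potency means the concentration at half of the fitted maximal effect; 0% = vehicle wells and -100% = peptide control; nearly all actives have a fitted effect of over 45% in size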
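AMA1 (3D7) with his tag at 25 nM final met compounds first, then biotinylated RON2 peptide at 25 nM; detection used donor plus acceptor beads, 10 µg/mL apiece, read by AlphaScreen after 30 min at room temperature.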
CHX counter: counter-screen hit for Shiga toxin inhibitors, cycloheximide. max response, %. AID 2314. cell reporter, cycloheximide protein synthesis inhibition counterscreen. actives 12% (n = 300,000); in the data active means max response mostly above about 13%, no sharp cut-off; inactive means mostly below about 14%; further: read at 38.3 µM for the half of the compounds with a filed dose; 0% is about no effect
HCV inh: blocks hepatitis C virus; Huh7.5.1 HCVcc-Cre infection, luciferase reporter, 44 h; Potency, µM (doses to about 41.8 µM), without a hit: at the top dose activity change, negative = inhibition, actives largely listed as inhibitors; actives 3.4% (n = 340,000); AID 651820; further: potency means the concentration at half of the fitted maximal effect; on the % scale 0 is the no-effect control and ±100 the full control effect
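HCVcc-Cre virus at an moi near 0.5 was added right after compound to cells cultured 4 h from seeding (1,000 cells/well). Luciferase activity was determined 44 h later, 15 min after substrate addition at RT.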
Pf growth 96h: inhibits malaria parasite growth, 96 h | P. falciparum luciferase reporter growth, 96 h | Potency, µM (highest dose often 28.7 µM), for inactives: at the highest dose activity change, negative = inhibition, most hits filed as inhibitors | actives 6.9% (n = 320,000); further: potency means the concentration at half of the fitted maximal effect; on the % scale 0 is the no-effect control and ±100 the full control effect
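Infected RBCs, 2% Hct / 0.05% parasitemia final; luciferase-reporter P. falciparum; cpd 96 h, 37 C, 5% CO2; luciferase detection reagent; luminescence.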
Shiga toxin inh: blocks Shiga toxin action in Vero cells; Vero cells, Shiga toxin protein synthesis inhibition reporter; inhibition, % at 38.7 µM; actives 9.2% (n = 290,000); AID 2315; in the data active means inhibition mostly above about 28%, no sharp cut-off; inactive means mostly below about 43%; further: 0% is about no effect
Pf growth 48h: P. falciparum growth inhibition at 48 hours (one generation); P. falciparum luciferase growth in erythrocytes, 48 h; Potency, µM (series often up to 28.7 µM), for inactives: at the highest dose activity change, negative = inhibition, most hits filed as inhibitors; actives 5.9% (n = 310,000); AID 504832; further: potency means the concentration at half of the fitted maximal effect; on the % scale 0 is the no-effect control and ±100 the full control effect
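Firefly luciferase activity from engineered P. falciparum reports growth; inhibitors lower the luminescent signal. Cultures contained 2% hematocrit erythrocytes at 0.1% final parasitemia.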
Starred values were filed as active, the others as inactive; ? = inconclusive; . = no result shown; [ ] = remark or other dose. A selection: hits, their analogues and other compounds. The true share with any hit is near 21%. Unless noted, the call rests on the fitted dose curve; in most records, active means well fitted curve in the direction sought with a large enough effect; inconclusive means small, poorly fitted or top-dose-only effect, or another doubt; inactive means no such curve, though single readings can be large; an effect the other way counts as inactive or inconclusive.

SMILES	AMA1-RON2 inh	CHX counter	HCV inh	Pf growth 96h	Shiga toxin inh	Pf growth 48h
CCn1cc(C(=O)NC(=S)Nc2ccccc2[N+](=O)[O-])cn1	107%	35*	-18%	32%	58*	-6%
CNC(=S)N(C)CCc1cc2c(c(OC)c1C=C1C(=O)NC(=O)NC1=O)OCO2	-10%	0	-12%	5.2µM*	-15	?
COC(=O)c1ccc(NC(=O)c2cccc(OC)c2)cc1	23%	57*	?	-3%	91*	40%
O=C(Nc1ccc(F)c(Cl)c1)c1ccc2c(c1)OCO2	6%	51*	-26%	?	105*	178%
C/C(CC(=O)Nc1ccc(Cl)c(Cl)c1)=N\NC(N)=S	36%	-3	?	6%	19	13µM*
c1ccc(-n2cc(CN3CCCC3)c(-c3ccc4c(c3)OCO4)n2)cc1	-3%	8	-9%	?	-2	5.2µM*
O=C(c1ccccc1S(=O)(=O)NCc1ccccc1)N1CCCC1	-2%	11	6%	15µM*	49	.
O=c1[nH]c(C2CCN(S(=O)(=O)c3ccc(S(=O)(=O)NC4CC4)cc3)CC2)nc2c1nnn2Cc1ccc(F)cc1	-24%	-6	8%	?	-3	?
CCCCNC(=O)C1(C)CCN1C(=O)c1cc(-c2cccs2)oc1C (configuration not stated)	-3%	.	.	.	.	.
COC(=O)N1c2ccccc2C=Cc2ccccc21	-18%	-3	-4%	-90%	-12	?
Cc1ccccc1-c1nc2sc3c(c2c(=O)o1)CCC3	7%	-2	23%	-4%	3	7%
Cc1nc(SCC(=O)c2cc(C)n(C3CC3)c2C)c2ccccc2n1	8%	.	.	.	.	.
O=C(Nc1ccc2c(c1)Cc1ccccc1-2)c1cc2ccccc2o1	1%	.	-23%	.	.	.
CC(C)(C)C(=O)NC(=S)Nc1ccccc1F	-12%	26*	5%	0%	40	34%
Cc1cccc(C)c1Nc1cn[nH]c1	19%	.	.	.	.	.
CSCCC(NC(=O)c1ccccc1Cl)C(=O)N(C)Cc1cccs1 (configuration not stated)	7%	-2	0%	8%	-2	-25%
CCN1C(=O)[C@H]2[C@@H](c3ccc(C(F)(F)F)cc3)N[C@]3(CCCN(Cc4ccc(Cl)cc4)C3=O)[C@H]2C1=O	-8%	.	.	.	.	.
Cc1ccc(C2/C=C\CC(NC(=O)OCC3c4ccccc4-c4ccccc43)CC(=O)N2Cc2ccccc2)cc1 (configuration not stated)	-16%	.	18µM*	.	.	.
CSCC[C@H](NC(=O)OC(C)(C)C)C(=O)N1CCC(C(=O)N[C@@H](C)C(=O)NC(C)c2ccccc2)CC1 (some centres not stated)	22%	-3	-5%	6%	-5	?
Cc1nc(N2CCN(S(=O)(=O)c3cccs3)CC2)c2c(-c3ccccc3)c(C)sc2n1	120%	.	.	.	.	.
Cc1ccc(CNC(=O)c2ccc(N3CCC4(CC3)CC(c3cccc(Br)c3)=NO4)c(N)c2)cc1	-19%	.	?	?	.	?
COc1cc(CC(NC(C)=O)C(=O)NC2CCN(C(=O)Nc3ccccc3C)CC2)cc(OC)c1 (configuration not stated)	-2%	-2	-2%	1.7µM*	38	14%
COc1ncnc2c1ncn2CCCNCc1ccccn1	118%	.	.	.	.	.
Cc1ccccc1-c1nc(-c2ccc(NC(=O)c3ccc4c(c3)OCO4)cc2)no1	1%	38*	?	52%	81*	.
O=C(Nc1ccc2c(c1)OCO2)c1ccc(Br)o1	3%	48*	1%	99%	69*	.
SMILES	AMA1-RON2 inh	CHX counter	HCV inh	Pf growth 96h	Shiga toxin inh	Pf growth 48h
COc1ccc(C2=NN(C(=O)CSc3cn(C)c4ccccc34)C(c3ccc(OC)cc3)C2)cc1 (configuration not stated)	-20%	-2	?	?	-1	?
COc1ccc2cc(CN(Cc3cccs3)Cc3nnnn3Cc3ccccc3)c(=O)[nH]c2c1	-13%	-1	-27%	?	-4	9.3µM*
CC1CN(c2nnc(NC(=O)c3ccccc3)s2)CC(C)O1 (configuration not stated)	-1%	23	-27%	42%	62*	20%
COc1ccc(C[C@H]2CN3C(=NC[C@H]3Cc3ccccc3)N2CCNC(=O)CCC2CCCCC2)cc1	-2%	-2	-7%	4.7µM*	-6	?
O=C(NCCc1ccc(Cl)cc1)C1CCC(=O)N1Cc1ccccc1Cl (configuration not stated)	8%	-3	14%	60%	-12	2%
Nc1nonc1-c1noc(COc2ccccc2Cl)n1	8%	23*	-1%	?	83*	283%
O=C(Nc1ccc(Cl)cn1)c1ccccc1[N+](=O)[O-]	-14%	18*	-27%	?	45	45%
Cc1ccc(NS(=O)(=O)c2c(C(=O)N3CCCCCC3)c(C)n(C)c2C)c(C)c1	3%	-1	-1%	6%	3	-22%
COc1ccc(OC)c(/C=C/C(=O)OCC(=O)NCc2cccs2)c1	-5%[11.6 µM]	.	-27%	?	.	-18%
CCOC(=O)c1cc(-c2ccc(OC)cc2)nc2c1c(C)nn2CCC#N	16%	14	?	.	-11	5.2µM*
CN1C(=O)/C(=C\c2ccc(N3CCCCC3)o2)C(=O)NC1=S	18%	27*	4%	19%	38*	9%
COc1ccc(Cl)cc1NC(=O)CN1CCN(S(=O)(=O)N2CCCCC2)CC1	-4%	-2	?	?	-8	?
CC(OC(=O)c1cccc(-n2cnnn2)c1)c1nc2ccccc2c(=O)[nH]1 (configuration not stated)	5%	.	-8%	?	.	?
CCn1c(C)c(C(=O)O)c2cc(OC)c3ccccc3c21	-10%	-3	-6%	45%	-6	20%
CC(C)(C)c1ccc(S(=O)(=O)Nc2noc3ccccc23)cc1	4%	16	14%	?	7	.
CCOC(=O)c1cc(-c2ccc(C)o2)nn1CCC#N	1%	2	-12%	12µM*	13	?
CC(=O)c1ccc(S(=O)(=O)NCc2ccc(C(=O)NCC(c3ccccc3)N(C)C)cc2)cc1 (configuration not stated)	-3%	7	?	?	21	13µM*
CCOC(=O)CSc1nc2c([nH]c3ccccc32)c(=O)n1C	-9%	1	4%	1%	-18	11%
CC1(C(=O)NCc2ccc(C(F)(F)F)cc2)CCN1Cc1ccccc1OC(F)F (configuration not stated)	-1%	.	.	.	.	.
O=C(/C=C/c1ccccc1)OCc1cnc(Cl)s1	-12%	3	9%	58%	45	18%
Cc1ccccc1N1CCN(C(=O)c2cc(C3CC3)nn2-c2ccccc2)CC1	-3%	.	?	?	.	?
Cc1cc(F)c(F)c(C(=O)N2CCC(C)CC2)c1Cl	-4%	2	17%	-7%	23	19%
